# Laboratory results published in PubChem BioAssay.
# Activity calls are given as the source filed them.
# Experiments:
# [1] = E. coli DRC41 culture turbidity changes, primary screen, E. coli filamentation inducer project, strain DRC41, OD650, 48 h (AID 1152);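 also: E. coli MC1000 strain DRC41 lacking acrAB efflux pump and sulA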; conditions: E. coli DRC41 (acrAB sulA), higher = more signal, called active from +8 up or from −8 down
# [2] = small-molecule binders of probe aLefty1, primary screen, biochemical, small-molecule microarray, 635/667 nm fluorescence (AID 1153); conditions: higher = more signal;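 also: score merges spot fluorescence with signal-to-noise ratio from the scanned slide images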
# [3] = PSAC antagonists in infected red cells, primary screen, cell-based, P. falciparum Indochina, OD700, 1 h (AID 1154); conditions: P. falciparum Indochina infected RBC osmotic lysis, higher = more signal, called active from +8 up or from −8 down
# [4] = PSAC antagonists in infected red cells, primary screen, cell-based, P. falciparum Indochina, OD700, 2 h (AID 1155);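 also: lysis reports solute entry through the parasite surface anion channel PSAC; channel blockers reduce lysis of infected cells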; conditions: P. falciparum Indochina infected erythrocytes, osmotic lysis OD700; higher = more signal, called active from +8 up or from −8 down
# [5] = osmotic lysis modulators in infected erythrocytes, primary screen, PSAC antagonist project, cell-based, P. falciparum Indochina, OD700, 3 h (AID 1156); conditions: higher = more signal, called active from +8 up or from −8 down
# [6] = PSAC antagonists in infected red cells, primary screen, cell-based, P. falciparum Indochina, OD700, 18 h (AID 1157); conditions: P. falciparum Indochina infected erythrocytes, osmotic lysis OD700, 18 h; higher = more signal, called active from +8 up or from −8 down
# [7] = modulators of S6 phosphorylation in cells, primary screen, cell-based, A549, cytoblot, luminescence, serum-stimulated (AID 1158); conditions: A549 phospho-S6 cytoblot, 5 h, higher = more signal;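 also: serum-stimulated A549 lung adenocarcinoma cells; signal is phosphorylated S6 detected by cytoblot immunostaining with HRP secondary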
# [8] = target: NADPH oxidase 2 (Homo sapiens) (UniProt P04839); assay: NOX2-dependent H2O2 signal modulators, primary screen, NOX inhibitor project, cell-based, HEK293-NOX2, PMA-stimulated, Amplex Red fluorescence (AID 1159); conditions: 45 min, higher = more signal, called active from +8 up or from −8 down; also: test concentration not given here
# Chain of NADPH oxidase 2 (Homo sapiens) (P04839 whole entry, looked up): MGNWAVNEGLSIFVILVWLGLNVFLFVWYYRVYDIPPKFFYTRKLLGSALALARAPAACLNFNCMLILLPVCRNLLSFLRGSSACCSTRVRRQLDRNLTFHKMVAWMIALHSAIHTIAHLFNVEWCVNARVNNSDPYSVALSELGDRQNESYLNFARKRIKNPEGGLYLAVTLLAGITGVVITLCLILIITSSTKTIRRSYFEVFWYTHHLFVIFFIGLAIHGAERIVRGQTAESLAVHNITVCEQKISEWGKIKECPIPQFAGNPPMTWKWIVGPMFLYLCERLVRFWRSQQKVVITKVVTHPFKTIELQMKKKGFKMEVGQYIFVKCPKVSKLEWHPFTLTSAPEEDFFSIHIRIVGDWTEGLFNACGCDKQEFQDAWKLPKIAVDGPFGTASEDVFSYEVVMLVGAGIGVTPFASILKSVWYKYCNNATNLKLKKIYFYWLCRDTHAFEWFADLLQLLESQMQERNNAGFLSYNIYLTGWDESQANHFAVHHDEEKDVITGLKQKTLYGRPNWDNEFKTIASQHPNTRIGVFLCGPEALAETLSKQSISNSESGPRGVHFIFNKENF
# [9] = target: NADPH oxidase 4 (Homo sapiens) (UniProt Q9NPH5); assay: NOX4-dependent H2O2 signal modulators, primary screen, NOX inhibitor project, cell-based, HEK293-NOX4, tetracycline-induced, Amplex Red fluorescence (AID 1160); conditions: 45 min, higher = more signal, called active from +8 up or from −8 down
# Chain of NADPH oxidase 4 (Homo sapiens) (Q9NPH5 whole entry, looked up): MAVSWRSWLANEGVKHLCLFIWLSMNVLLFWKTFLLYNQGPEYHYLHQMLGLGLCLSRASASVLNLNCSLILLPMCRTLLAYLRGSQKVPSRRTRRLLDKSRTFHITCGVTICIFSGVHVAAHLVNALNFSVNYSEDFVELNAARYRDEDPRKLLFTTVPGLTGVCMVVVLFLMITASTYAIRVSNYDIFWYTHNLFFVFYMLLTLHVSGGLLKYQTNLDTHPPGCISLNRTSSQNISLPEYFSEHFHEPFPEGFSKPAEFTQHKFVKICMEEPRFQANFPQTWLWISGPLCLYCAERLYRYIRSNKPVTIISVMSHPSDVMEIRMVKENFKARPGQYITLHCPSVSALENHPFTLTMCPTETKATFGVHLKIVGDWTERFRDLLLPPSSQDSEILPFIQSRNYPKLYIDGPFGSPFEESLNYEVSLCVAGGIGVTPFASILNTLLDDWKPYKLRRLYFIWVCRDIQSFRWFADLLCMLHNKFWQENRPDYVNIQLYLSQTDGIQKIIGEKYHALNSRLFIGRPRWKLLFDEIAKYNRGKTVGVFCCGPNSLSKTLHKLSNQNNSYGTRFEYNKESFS
# [10] = target: NADPH oxidase 5 (Homo sapiens) (UniProt Q96PH1); assay: NOX5-dependent H2O2 signal modulators, primary screen, NOX inhibitor project, cell-based, HEK293-NOX5, Amplex Red fluorescence (AID 1161); conditions: HEK293-NOX5, ionomycin, 45 min, higher = more signal
# Chain of NADPH oxidase 5 (Homo sapiens) (Q96PH1 whole entry, looked up): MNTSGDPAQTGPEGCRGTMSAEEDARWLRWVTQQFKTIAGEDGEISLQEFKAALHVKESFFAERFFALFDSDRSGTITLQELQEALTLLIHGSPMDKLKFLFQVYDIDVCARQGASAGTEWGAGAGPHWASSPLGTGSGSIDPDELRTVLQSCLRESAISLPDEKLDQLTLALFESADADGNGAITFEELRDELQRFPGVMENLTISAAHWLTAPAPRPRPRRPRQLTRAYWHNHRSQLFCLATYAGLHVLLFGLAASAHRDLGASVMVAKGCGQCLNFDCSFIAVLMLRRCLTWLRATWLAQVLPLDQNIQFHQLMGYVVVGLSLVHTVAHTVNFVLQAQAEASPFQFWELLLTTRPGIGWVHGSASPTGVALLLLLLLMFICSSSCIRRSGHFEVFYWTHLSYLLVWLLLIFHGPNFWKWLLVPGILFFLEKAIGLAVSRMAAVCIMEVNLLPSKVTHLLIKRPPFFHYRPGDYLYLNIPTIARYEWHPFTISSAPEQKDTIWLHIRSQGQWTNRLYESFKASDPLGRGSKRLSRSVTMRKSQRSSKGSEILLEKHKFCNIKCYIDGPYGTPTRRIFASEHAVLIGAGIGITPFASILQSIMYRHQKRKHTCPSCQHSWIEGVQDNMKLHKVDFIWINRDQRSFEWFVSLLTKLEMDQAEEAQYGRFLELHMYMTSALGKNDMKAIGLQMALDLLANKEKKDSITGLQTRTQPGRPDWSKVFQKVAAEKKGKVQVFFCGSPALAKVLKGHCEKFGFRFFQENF
SMILES,z-score [1],composite z-score [2],z-score [3],z-score [4],z-score [5],z-score [6],z-score [7],z-score [8],z-score [9],z-score [10]
COCC(=C=CC[C@@H](O)c1ccccc1OCCO)C[C@@H](O)c1ccccn1,-0.197 (inactive),0.235,8.59 (active),0.801 (inactive),0.502 (inactive),0.577 (inactive),-0.456,-0.459 (inactive),-1.04 (inactive),-1.31
O=c1c2ccc(Br)cc2nc(-c2ccccc2)n1Cc1cccc(O)c1,0.421 (inactive),0.748,15.7 (active),3.45 (inactive),0.386 (inactive),1.73 (inactive),-0.404,-1.84 (inactive),-1.05 (inactive),-1.99
CC(C)N1C(=O)c2ccccc2[C@](C)(C(=O)O)[C@@H]1c1ccc(CO)cc1,-0.308 (inactive),0.0451,0.268 (inactive),-0.103 (inactive),0.209 (inactive),0.352 (inactive),0.256,0.229 (inactive),-0.166 (inactive),-1.27
COCCOC(=O)N1C(=O)[C@@]2(c3ccccc31)[C@H](c1ccc(OCCO)cc1)N1[C@H](c3ccccc3)[C@H](c3ccccc3)OC(=O)[C@H]1[C@@H]2C(=O)NC[C@H](O)c1ccccc1,-0.769 (inactive),0.643,7.9 (inactive),1.94 (inactive),0.0925 (inactive),0.728 (inactive),-0.575,1.28 (inactive),0.989 (inactive),0.894
COC(=O)C(CC#Cc1ccc2c(c1)[C@]1(C(=O)N2)[C@H](c2ccc(O)cc2)N2[C@H](c3ccccc3)[C@H](c3ccccc3)OC(=O)[C@H]2[C@@H]1C(=O)O)C(=O)OC,-1.42 (inactive),0.0315,0.489 (inactive),-0.18 (inactive),-0.258 (inactive),-0.367 (inactive),-0.351,1.42 (inactive),0.0467 (inactive),1.29
CN(C)CCCC[C@@H]1NC(=O)[C@H]2C[C@@H](C(=O)NCCCCCCNC(=O)CS)[C@@H](c3ccc(O)cc3)N2C1=O,0.446 (inactive),0.0048,2.46 (inactive),0.374 (inactive),1.84 (inactive),0.178 (inactive),0.469,1.35 (inactive),1.78 (inactive),1.52
COC(=O)[C@@]1(Cc2ccccc2)[C@H]2c3cc(C(=O)N(C)C)n(Cc4ccc(O)c(OC)c4)c3C[C@H]2CN1C(=O)c1ccccc1,-0.404 (inactive),0.774,2.41 (inactive),-0.214 (inactive),0.158 (inactive),-1.32 (inactive),1.67,-4.69 (inactive),-6.03 (inactive),-6.08
[N-]=[N+]=Nc1ccccc1C[C@]1(C(=O)NCCN2CCOCC2)N=C(c2ccc(OCCCO)cc2)O[C@H]1c1ccccc1N=[N+]=[N-],1.11 (inactive),0.628,27.7 (active),23.2 (active),1.35 (inactive),4.41 (inactive),1.75,-2.69 (inactive),0.686 (inactive),-1.15
COCCOC(=O)N1C(=O)[C@@]2(c3cc(C#Cc4ccc(OC)cc4)ccc31)[C@H](C(=O)N1CCc3cc(OC)c(OC)cc3C1)[C@H]1C(=O)O[C@H](c3ccccc3)[C@H](c3ccccc3)N1[C@@H]2c1ccc(OCCO)cc1,0.59 (inactive),0.0391,6.15 (inactive),2.99 (inactive),1.69 (inactive),1.42 (inactive),0.228,-0.306 (inactive),-1.58 (inactive),-0.623
CC(C)c1ccc(NN2C(C(O)c3ccccn3)C=CC3C(=O)N(c4ccccc4)C(=O)C32)cc1 (stereo not given),-0.701 (inactive),0.595,7.66 (inactive),1.4 (inactive),2.42 (inactive),1.64 (inactive),-0.336,-1.2 (inactive),-3.57 (inactive),-3.05
COCCCNC(=O)[C@@]1(Cc2ccccc2)COC(c2ccc(OCCCO)cc2)=N1,1.76 (inactive),1.1,22 (active),4.97 (inactive),1.12 (inactive),1.04 (inactive),-0.194,-1.25 (inactive),1.05 (inactive),-0.909
CC1(C)[C@@H]2CC(C(O)C3C=CC4C(=O)N(c5ccccc5)C(=O)C4N3Nc3ccccc3F)=C[C@@H]1C2 (stereo not given in full),0.446 (inactive),0.43,1.83 (inactive),0.194 (inactive),-1.57 (inactive),-0.786 (inactive),0.586,0.318 (inactive),0.0669 (inactive),-0.156
C[C@]12C(=O)N(CCCO)[C@@H]3C(=O)N(c4ccc(Cl)cc4)CC=CC31O[C@@H]1/C=C\CCCOC(=O)C12 (stereo not given in full),-0.511 (inactive),-0.0203,1.29 (inactive),0.396 (inactive),-0.423 (inactive),0.211 (inactive),-0.332,1.53 (inactive),0.84 (inactive),2.71
C#CCOC(=O)N[C@H](C=CCCCC)c1ccccc1,-0.288 (inactive),0.289,0.801 (inactive),0.852 (inactive),0.599 (inactive),0.715 (inactive),-0.469,0.877 (inactive),-0.194 (inactive),-0.212
O=C1O[C@H](c2ccccc2)[C@H](c2ccccc2)N2[C@H]1[C@@H](C(=O)NC[C@H](O)c1ccccc1)[C@]1(C(=O)Nc3ccccc31)[C@H]2c1ccccc1OCCO,2.45 (inactive),0.453,5.21 (inactive),1.84 (inactive),-2.5 (inactive),-0.343 (inactive),2.39,1.23 (inactive),0.707 (inactive),0.34
COC(=O)[C@@]1(Cc2ccccc2)[C@H]2c3cc(C(=O)N4CCCC4)n(CCO)c3C[C@H]2CN1C(=O)c1ccccc1,-0.258 (inactive),1.89,0.0574 (inactive),-0.644 (inactive),-0.513 (inactive),-1.61 (inactive),1.33,0.661 (inactive),-0.517 (inactive),-2.49
O=C(CS)NCCCCCNC(=O)[C@@H]1C[C@@H]2C(=O)N3CCC[C@H]3C(=O)N2[C@@H]1c1ccc(O)cc1,-0.391 (inactive),0.109,2.25 (inactive),0.508 (inactive),-2.66 (inactive),0.251 (inactive),-0.244,0.927 (inactive),0.313 (inactive),-0.651
O=C1O[C@H](c2ccccc2)[C@H](c2ccccc2)N2[C@H]1[C@@H](C(=O)N1CCCCCCC1)[C@]1(C(=O)Nc3ccc(C#CCCO)cc31)[C@H]2c1ccc(OCCO)cc1,0.543 (inactive),3.09,10.3 (active),2.04 (inactive),1.21 (inactive),1.02 (inactive),0.456,1.11 (inactive),0.597 (inactive),1.25
O=C1C[C@@](C(=O)NCc2ccccc2)(c2ccc([N+](=O)[O-])cc2)[C@@H](c2ccc(CO)cc2I)N1C1CCCCC1,0.936 (inactive),0.503,11.6 (active),1.94 (inactive),3.44 (inactive),1.09 (inactive),-0.153,1.23 (inactive),-1.03 (inactive),2.16
C=C[C@@H](O)[C@H]1CC(c2ccccc2)=NO1,1.07 (inactive),0.0557,16 (active),1.82 (inactive),-0.112 (inactive),0.477 (inactive),-0.194,-0.671 (inactive),-0.0807 (inactive),0.344
C[N+](C)(C)CCCC[C@@H]1NC(=O)[C@@H]2C[C@H](C(=O)NCCCCCNC(=O)CS)[C@H](c3cccc(OCCO)c3)N2C1=O,0.724 (inactive),-0.0061,3.64 (inactive),0.813 (inactive),-1.78 (inactive),0.718 (inactive),0.596,1.54 (inactive),0.433 (inactive),0.711
